Read-out in test [1]: Monokine induced gamma interferon (MIG), CXCL9 (gene 4283)
Nature of the test: BSK_KF3CT_MIG: BioMAP Diversity Plus: KF3CT Assay for Monokine induced gamma interferon (MIG) Biomarker Activity (AID 2284248). The note with it: primary human keratinocytes with fibroblasts. In outline:
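ELISA read-out of MIG after 24 h chemical exposure of human skin primary co-culture (keratinocytes, foreskin fibroblasts). Gain of signal relative to DMSO negative control was analysed.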

Read-out in test [2]: Vascular cell adhesion molecule 1 (VCAM1), VCAM1 (gene 7412)
Nature of the test: BSK_BF4T_VCAM1: BioMAP Diversity Plus: BF4T Assay for Vascular cell adhesion molecule 1 (VCAM1) Biomarker Activity (AID 2284249). The note with it: primary human bronchial epithelial cells with fibroblasts. The method, boiled down: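 Human bronchial epithelial cell and dermal fibroblast co-culture exposed 24 h. VCAM-1 measured by ELISA; parallel SRB total-protein staining for cytotoxicity. Fitted in positive direction relative to DMSO.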

Read-out in test [3]: Macrophage Inflammatory Protein-1 Alpha (MIP1a), CCL3 (gene 6348)
Nature of the test: BSK_IMphg_MIP1a: BioMAP Diversity Plus: IMphg Assay for Macrophage Inflammatory Protein-1 Alpha (MIP1a) Biomarker Activity (AID 2284255). The note with it: primary human endothelial cells with macrophages. The method, boiled down: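 Co-culture of human venular endothelial cells and macrophages exposed to compounds for 24 h; MIP-1a measured by ELISA relative to DMSO. Cytotoxicity assessed in parallel cultures by sulforhodamine B total-protein staining at 560 nm.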

Read-out in a further test: CD69, CD69 (gene 969)
Nature of the test: BSK_IMphg_CD69: BioMAP Diversity Plus: IMphg Assay for CD69 Biomarker Activity (AID 2284257). The following applies: primary human endothelial cells with macrophages. The method, boiled down:
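Human venular endothelial cells co-cultured with macrophages; CD69 quantified by ELISA 24 h after compound addition. Activity fitted in the positive direction relative to DMSO baseline; cytotoxicity tracked in parallel cultures via SRB total-protein staining.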

Read-out in test [4]: Eotaxin 3, CCL26 (gene 10344)
Put plainly: BSK_BF4T_Eotaxin3: BioMAP Diversity Plus: BF4T Assay for Eotaxin 3 Biomarker Activity (AID 2284258). The following applies: primary human bronchial epithelial cells with fibroblasts. In outline:
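Co-culture of human bronchial epithelial cells and dermal fibroblasts, exposed to chemicals for 24 h versus DMSO. Eotaxin-3 quantified by ELISA; cytotoxicity checked in parallel cultures by sulforhodamine B total-protein staining.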

Read-out in test [5]: Monocyte Chemoattractant Protein-1 (MCP1), CCL2 (gene 6347)
Put plainly: BSK_BF4T_MCP1: BioMAP Diversity Plus: BF4T Assay for Monocyte Chemoattractant Protein-1 (MCP1) Biomarker Activity (AID 2284259). The following applies: primary human bronchial epithelial cells with fibroblasts. The method, boiled down: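 Co-culture of bronchial epithelial cells and dermal fibroblasts dosed with chemical; MCP-1 measured by ELISA 24 h later. Activity fitted in positive direction versus DMSO; cytotoxicity checked by SRB staining in parallel cultures.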

Read-out in test [6]: Interleukin-8 (IL8), CXCL8 (gene 3576)
Put plainly: BSK_MyoF_IL8: BioMAP Diversity Plus: MyoF Assay for Interleukin-8 (IL8) Biomarker Activity (AID 2284261). The following applies: primary human lung fibroblasts. The method, boiled down:
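Lung fibroblasts (human primary) → chemical exposure → 24 h → IL-8 measured by ELISA. Signal increase scored versus DMSO control.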

Read-out in another test: CD90, THY1 (gene 7070)
Nature of the test: BSK_BF4T_CD90: BioMAP Diversity Plus: BF4T Assay for CD90 Biomarker Activity (AID 2284262). The following applies: primary human bronchial epithelial cells with fibroblasts. The method, boiled down: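 Co-culture of human bronchial epithelial cells and dermal fibroblasts, 24 h compound exposure. Cell-surface CD90 measured by ELISA relative to DMSO; parallel SRB total-protein staining for cytotoxicity.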

Read-out in test [7]: Interleukin-8 (IL8), CXCL8 (gene 3576)
Nature of the test: BSK_BF4T_IL8: BioMAP Diversity Plus: BF4T Assay for Interleukin-8 (IL8) Biomarker Activity (AID 2284263). The note with it: primary human bronchial epithelial cells with fibroblasts. In outline: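 Human bronchial epithelial cells with dermal fibroblasts co-culture; IL-8 measured by ELISA 24 hours after dosing, fitted vs DMSO. Cytotoxicity tracked in parallel cultures by SRB total-protein staining.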

Read-out in test [8]: Interleukin-1 alpha (IL1a), IL1A (gene 3552)
Put plainly: BSK_BF4T_IL1a: BioMAP Diversity Plus: BF4T Assay for Interleukin-1 alpha (IL1a) Biomarker Activity (AID 2284264). The note with it: primary human bronchial epithelial cells with fibroblasts. In outline:
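Human bronchial epithelial cells co-cultured with dermal fibroblasts, dosed and read at 24 h. Secreted/surface IL-1α quantified by ELISA; gain-of-signal fitted relative to DMSO baseline. Parallel SRB total-protein staining tracked cytotoxicity.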

Read-out in another test: Decorin, DCN (gene 1634)
Put plainly: BSK_MyoF_Decorin: BioMAP Diversity Plus: MyoF Assay for Decorin Biomarker Activity (AID 2284265). The note with it: primary human lung fibroblasts. The method, boiled down:
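ELISA readout of decorin, 24 h post-dosing; primary human lung fibroblast (MyoF) culture; gain-of-signal fit vs DMSO baseline.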

Test [9] in a line: BSK_MyoF_SRB: Viability Assessment in the BioMAP Diversity Plus: MyoF Assay (AID 2284267).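 Further: total protein by SRB absorbance in parallel cultures as cytotoxicity measure.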 The note with it: primary human lung fibroblasts. In outline: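 Cytotoxicity in primary human lung fibroblasts is gauged by SRB total-protein staining 24 h after dosing, with DMSO as the negative control.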
Read-out in test [10]: Interferon-inducible T-cell alpha chemoattractant (ITAC), CXCL11 (gene 6373)
Put plainly: BSK_hDFCGF_ITAC: BioMAP Diversity Plus: hDFCGF Assay for Interferon-inducible T-cell alpha chemoattractant (ITAC) Biomarker Activity (AID 2284251). The following applies: primary human foreskin fibroblasts. In outline:
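ELISA readout of I-TAC after 24 h chemical exposure; human dermal foreskin fibroblast primary cells. Positive-direction fitting vs DMSO baseline. Parallel SRB total-protein staining (0.1% SRB after 10% TCA fixation, 560 nm) flags cytotoxicity.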

Read-out in test [11]: Interleukin-8 (IL8), CXCL8 (gene 3576)
Put plainly: BSK_KF3CT_IL8: BioMAP Diversity Plus: KF3CT Assay for Interleukin-8 (IL8) Biomarker Activity (AID 2284254). The note with it: primary human keratinocytes with fibroblasts. The method, boiled down:
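IL-8 read-out: ELISA, 24 h post-dose, human skin primary co-culture (keratinocytes + foreskin fibroblasts). DMSO = baseline; positive-direction fit.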

Read-out in test [12]: Plasminogen activator inhibitor-1 (PAI1), SERPINE1 (gene 5054)
Put plainly: BSK_MyoF_PAI1: BioMAP Diversity Plus: MyoF Assay for Plasminogen activator inhibitor-1 (PAI1) Biomarker Activity (AID 2284256).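 On outcome: PAI-1 protein level measured by ELISA in fibroblast cultures; PAI-1 read 24 h after compound addition.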 The note with it: primary human lung fibroblasts. The method, boiled down:
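MyoF lung fibroblasts, human primary; compound 24 h; PAI-1 ELISA; positive-direction fit vs DMSO baseline; parallel SRB total-protein staining for cytotoxicity.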

These results are taken from PubChem BioAssay (EPA / NIEHS).

Molecules are shown by their SMILES. Several values for one entry are separate records, joined by “and”; a condition that tells them apart may be missing. Equal values may be shown once. The source holds several records for some structures; these can differ, active in one and inactive in another. Activity calls are given as the source filed them. How the source made its calls: active means hit-call score of the fitted dose curve at least 0.9, where 1 is the maximum; inactive means score below 0.9.

Take `NC(=O)C(F)(F)C(F)(F)C(F)(F)C(F)(F)C(F)(F)C(F)(F)C(F)(F)F`: the outcome was “inactive” in test [1]; “inactive” in test [2]; “inactive” in [3]; “inactive” with CD69, CD69 (gene 969); “inactive” in test [4]; “inactive” in test [5]. The outcome is “inactive” in [6]; “inactive” with CD90, THY1 (gene 7070); “inactive” in test [7]; “inactive” in test [8]; “inactive” with Decorin, DCN (gene 1634); “inactive” in test [9]. Further, the AC50 in the test with CD69, CD69 (gene 969) was 23.5 µM (active).

As to `FC(F)(F)C(F)(F)C(F)(F)C(F)(F)C(F)(F)C(F)(F)CC[Si](Cl)(Cl)Cl`, the outcome was “inactive” in test [1]; “inactive” in test [2]; “inactive” in test [3]; “inactive” in the test with CD69, CD69 (gene 969); “inactive” in [4]; “inactive” in [5]. Besides, the outcome was “inactive” in test [6]; “inactive” in the test with CD90, THY1 (gene 7070); “inactive” in test [7]; “inactive” in test [8]; “inactive” with Decorin, DCN (gene 1634); “inactive” in [9].

With `CC(C)(C)c1cc(CCC(=O)NCCCCCCNC(=O)CCc2cc(C(C)(C)C)c(O)c(C(C)(C)C)c2)cc(C(C)(C)C)c1O`, the outcome in [6] is “inactive”; in the test with Decorin, DCN (gene 1634), “inactive”; in [9], “inactive”.

For `Cc1cc(C)c(O)c(C(C)(C)C)c1`, the outcome in test [6] was inactive. Further, the AC50 with Decorin, DCN (gene 1634) was 35.4 µM (active); in [9] it was 35.9 µM (active).

For the compound `CCN=C1C=CC(=C(c2ccc(N(CC)CC)cc2)c2ccc(N(CC)CC)cc2)c2ccccc21`, the AC50 was 2.63 µM (active) and 2.31 µM (active) in [1]; 704 nM (active) and 1.12 µM (active) in [10]; 2.34 µM (active) in test [11]. Besides, the result in test [11] was inactive.

With `O=C(O)C(F)(F)C(F)(F)C(F)(F)C(=O)O`, the outcome is “inactive” in [1]; “inactive” in test [2]; “inactive” in test [3]; “inactive” with CD69, CD69 (gene 969); “inactive” in test [4]; “inactive” in test [5]. The outcome in test [6] was “inactive”; with CD90, THY1 (gene 7070), “inactive”; in test [7], “inactive”; in test [8], “inactive”; in the test with Decorin, DCN (gene 1634), “inactive”; in [9] it was “inactive”.

As for `C[C@]12CC[C@H]3C(=CCc4cc(O)ccc43)[C@@H]1CCC2=O`, the outcome in test [6] was “inactive”; in the test with Decorin, DCN (gene 1634), “inactive”; in [9], “inactive”.

`CCOC(C=C(C)CCC=C(C)C)OCC`: the AC50 in test [12] was 20 µM (active); with Decorin, DCN (gene 1634) it was 0.016 µM (active); in test [9], 30.4 µM (active). In test [6], the result was inactive.

In the case of `CCN(CC)c1ccc(C=O)c(O)c1`, the AC50 in test [12] is 20 µM (active). Besides, the outcome is “inactive” in [6]; “inactive” with Decorin, DCN (gene 1634); “inactive” in test [9].

Take `O=C1C=CC(=O)N1c1ccc(Cc2ccc(N3C(=O)C=CC3=O)cc2)cc1`: the outcome in test [6] was “inactive”; with Decorin, DCN (gene 1634), “inactive”. For the same compound, the AC50 in test [9] was 3.58 µM (active).

Take `C=C(C)C(=O)OCC(F)(F)C(F)(F)C(F)(F)C(F)F`: the outcome is “inactive” in test [1]; “inactive” in test [2]; “inactive” in test [3]; “inactive” with CD69, CD69 (gene 969); “inactive” in [4]; “inactive” in [5]. The outcome in [6] is “inactive”; with CD90, THY1 (gene 7070) it was “inactive”; in test [7], “inactive”; in test [8] it was “inactive”; with Decorin, DCN (gene 1634), “inactive”; in [9], “inactive”.

On to `Cc1cnccn1`, for which the outcome was “inactive” in test [12]; “inactive” in test [6]; “inactive” with Decorin, DCN (gene 1634); “inactive” in test [9].

As for `CCN(CC)c1ccc(N=Nc2ccccc2)cc1`, the AC50 in [6] was 5.41 µM (active); in test [9], 20 µM (active). The result with Decorin, DCN (gene 1634) was inactive.

With `Cc1ccc(O)c(-n2nc3ccccc3n2)c1`, the outcome in test [12] is “inactive”; in test [6], “inactive”; with Decorin, DCN (gene 1634), “inactive”; in test [9], “inactive”.
